Here are results for 30 sequences from the OligoGym collection.

Among the targets are SNRNP200; SNN; SNCG; SNRNP70; SNX29; SQRDL; SRSF11; SSR4; ST6GAL2; STK24.
What all share (assay): pooled miR-30 sensor sort-seq; sequence = guide strand
Settings in all cases: shRNA
Also: reference of the scale not given here.

Consider TTCTTGAAGAAATCCTTCTTGG, for which the sensor-assay potency score (higher = more potent) with SNRNP200 was -0.674.

Turning to TTCACTAGCACATGGTATCTGG, the sensor-assay potency score (higher = more potent) with SNRNP200 was -0.256.

In the case of TATCTTGGTAAAGACTCTCAAA, the sensor-assay potency score (higher = more potent) with SNRNP200 is -1.23.

As for TTGGGAGTCATCAGCTTGGCCT, the sensor-assay potency score (higher = more potent) in the assay with SNN was -0.835.

With TTGGCCTTTCTCTCCACGCACG, in the assay with SNN, the sensor-assay potency score (higher = more potent) is -1.27.

In the case of TGTAATGAGGTGCTCGTCCTGG, in the assay with SNRNP200, the sensor-assay potency score (higher = more potent) was -0.352.

On to TTTCTCTCCACGCACGGTCCCT, for which the sensor-assay potency score (higher = more potent) in the assay with SNN is -1.1.

For the sequence TCTCCTCGTCCTCTGACTGGCT, the sensor-assay potency score (higher = more potent) with SNN is -0.606.

With TGGTCTTCTCAGCTGCTTCCGT, the sensor-assay potency score (higher = more potent) with SNCG is -1.23.

As to TTGCAGAAGAACGTTGATCTTA, in the assay with SNRNP200, the sensor-assay potency score (higher = more potent) is -0.0878.

Turning to TGCACTGACAACTCCAACTTGG, the sensor-assay potency score (higher = more potent) in the assay with SNRNP200 was -0.38.

Regarding TTGTTCTCAATGGTCTTGGTGA, the sensor-assay potency score (higher = more potent) with SNRNP200 is -0.0384.

Sequence TACACCTCAAACTCTCTCCGGA returned a sensor-assay potency score (higher = more potent) with SNRNP70 of 0.28.

In the case of TTGGTCTTCTCGGCCACTGAGG, in the assay with SNCG, the sensor-assay potency score (higher = more potent) is -1.32.

With ATGACGATGACTGTGACCACGC, the sensor-assay potency score (higher = more potent) with SNN was -0.588.

As to TCCTCGTCCTCTGACTGGCTGA, in the assay with SNN, the sensor-assay potency score (higher = more potent) was -1.43.

In the assay with SNRNP200, TTTCATTCTTTAGAACAGCTAG registered a sensor-assay potency score (higher = more potent) of 0.0872.

TTCATGTGGCAGTTTCTCCAGG: the sensor-assay potency score (higher = more potent) with SNRNP70 is -0.18.

Consider TTACAGTAGTAGCTCCATCAAA, for which the sensor-assay potency score (higher = more potent) with SNN is -1.39.

For AATCTTCTTGCCATCTGCGTGT, the sensor-assay potency score (higher = more potent) with SNRNP70 is -0.116.

For TGACTGGCTGATGCGCTGCAGC, the sensor-assay potency score (higher = more potent) with SNN was -1.74.

In the case of TTGACCTTCTCTTTTCAGCATC, the sensor-assay potency score (higher = more potent) with SNX29 was -0.863.

In the case of ATAGGTTCCAAGTCCTTCGTGC, the sensor-assay potency score (higher = more potent) in the assay with SQRDL is 0.618.

In the case of TAACAGGAGCTTTATAACCATT, the sensor-assay potency score (higher = more potent) in the assay with SRSF11 is -1.45.

On to TTCTTTACTAGAGGTATCCGAT, for which the sensor-assay potency score (higher = more potent) with SRSF11 is -0.524.

In the case of TCGTCGAAGAATCTAACCTCAT, in the assay with SSR4, the sensor-assay potency score (higher = more potent) is -1.5.

On to TGACTGTAAACAGAGGCGGGAT, for which the sensor-assay potency score (higher = more potent) in the assay with SSR4 is -0.672.

Take TTTATTCCCAACATCTTTCTCA: in the assay with ST6GAL2, the sensor-assay potency score (higher = more potent) is 0.384.

On to TTCTCTTTAGTGTTCTCCTGGA, for which the sensor-assay potency score (higher = more potent) in the assay with ST6GAL2 turned out to be 0.105.

As for TTTCCTTCCAACGTCGGTGGGT, the sensor-assay potency score (higher = more potent) with STK24 amounted to 0.554.
